# Laboratory results from PubChem BioAssay AID504852 (Southern Research Specialized Biocontainment Screening …, 2011).
# Measured potencies and affinities stand elsewhere. The source made the active and inactive calls. No rule for the calls is given here.
# Experiment: THP-1 cell cytotoxicity, dose response, cytotoxicity control, set 3 (AID 504852)
# Settings: THP-1 cell viability, cytotoxicity CC50; series mostly up to 100 µM
row,SMILES,outcome
1,CN1CCC(NC(=O)CSc2nc3ccccc3c(=O)[nH]2)CC1,inactive
2,Cn1c(SCC(=O)NC2CCCCC2)nc2ccccc2c1=O,inactive
3,Cc1cc(=O)[nH]c(SCC(=O)NC2CCCCC2)n1,inactive
4,Cc1c[nH]c(=S)[nH]c1=O,inactive
5,Cc1nc(SCC(=O)NC2CCCC2)[nH]c(=O)c1C,inactive
6,Cc1cnc(SCC(=O)NC2CCCCC2)[nH]c1=O,inactive
7,CCOC(=O)CSc1nc(C)c(C)c(=O)[nH]1,inactive
8,Nc1cc(=O)[nH]c(SCC(=O)NC2CCCCC2)n1,inactive
9,O=C(CSc1ncccn1)NC1CCCCC1,inactive
10,O=c1[nH]c(SCc2ccccc2Cl)nc2c1CCCC2,inactive
11,Cc1nc(SCC(=O)NCCC(C)C)[nH]c(=O)c1C,inactive
12,O=C(CSc1nc2ccccc2c(=O)[nH]1)NC1CCCCC1,inactive
13,Cc1[nH]c(=S)[nH]c(=O)c1C,inactive
14,O=C(CSc1nc2ccccc2c(=O)[nH]1)N1CCOCC1,inactive
15,Cc1nc(SCc2ccccc2Cl)[nH]c(=O)c1C,inactive
16,CCC(Sc1nc2ccccc2c(=O)[nH]1)C(=O)Nc1cccc(OC)c1 (stereo unspecified),inactive

row,SMILES,outcome
1,Cc1nc(SCC(N)=O)[nH]c(=O)c1C,inactive
2,O=C(CSc1nc2ccccc2c(=O)[nH]1)NC1CCCC1,inactive
3,COc1cccc(NC(=O)CSc2nc3c(c(=O)[nH]2)CCC3)c1,inactive
4,O=c1[nH]c(=S)[nH]c2ccccc12,inactive
5,O=C(CSc1nccc(=O)[nH]1)NC1CCCCC1,inactive
6,CCSc1nc(C)c(C)c(=O)[nH]1,inactive
7,CN(C)C(=O)CSc1nc2ccccc2c(=O)[nH]1,inactive
8,O=C(CSc1nc2c(c(=O)[nH]1)CCC2)NC1CCCCC1,inactive
9,CC(C)CCNC(=O)CSc1nc2c(c(=O)[nH]1)CCC2,inactive
10,COc1ccc(NC(=O)CSc2nc3ccccc3c(=O)[nH]2)cc1,inactive
11,Cc1cc(=O)[nH]c(=S)[nH]1,inactive
12,NC(=O)CSc1nc2ccccc2c(=O)[nH]1,inactive
13,CC(C)NC(=O)CSc1nc2ccccc2c(=O)[nH]1,inactive
14,CCC(Sc1nc2c(c(=O)[nH]1)CCC2)C(=O)Nc1cccc(OC)c1 (stereo unspecified),inactive
15,Cc1ccc(NC(=O)CSc2nc3ccccc3c(=O)[nH]2)cc1Cl,inactive
